Inconclusive results are not listed. The source made the active and inactive calls. How the source made its calls, unless noted: active means hit-call score of the fitted dose curve at least 0.9, where 1 is the maximum; inactive means score below 0.9.
Legend:
[1] = ACEA_ER_80hr: ACEA Biosciences xCELLigence Real-Time Cell Analysis on Estrogen Receptor Agonism for Proliferation (AID 2282667; active means hit-call score of the fitted dose curve at least 0.9, where 1 is the maximum); settings: T47D proliferation, impedance (xCELLigence), 80 h
Procedure, shortened: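 T-47D cells monitored by electrical impedance (xCELLigence) with compound present throughout; 80 h timepoint, positive-direction fitting versus DMSO. Eight-point 1:4 dilutions from 100 uM final, duplicate plates.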

[2] = ATG_CRE_CIS: Attagene CIS-FACTORIAL HepG2 Assay for human cAMP Responsive Element (CRE) binding protein 3 (AID 2282926); settings: HepG2 CRE cis-reporter, Attagene multiplexed mRNA; actives raise or lower the signal
Procedure, shortened: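 Induced reporter mRNA from a CRE cis element, measured in HepG2 among many multiplexed units at 24 h. Detection used RT-PCR plus capillary electrophoresis of fluorescent fragments; DMSO served as negative control.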

[3] = molecular target: CCAAT/enhancer-binding protein beta (Homo sapiens) (UniProt P17676); assay: ATG_C_EBP_CIS: Attagene CIS-FACTORIAL HepG2 Assay for human CCAAT/Enhancer Binding Protein (C/EBP) beta (AID 2282927); settings: HepG2 Attagene cis-factorial transcription factor reporter; actives raise or lower the signal
Sequence of CCAAT/enhancer-binding protein beta (Homo sapiens) (P17676 whole entry, looked up): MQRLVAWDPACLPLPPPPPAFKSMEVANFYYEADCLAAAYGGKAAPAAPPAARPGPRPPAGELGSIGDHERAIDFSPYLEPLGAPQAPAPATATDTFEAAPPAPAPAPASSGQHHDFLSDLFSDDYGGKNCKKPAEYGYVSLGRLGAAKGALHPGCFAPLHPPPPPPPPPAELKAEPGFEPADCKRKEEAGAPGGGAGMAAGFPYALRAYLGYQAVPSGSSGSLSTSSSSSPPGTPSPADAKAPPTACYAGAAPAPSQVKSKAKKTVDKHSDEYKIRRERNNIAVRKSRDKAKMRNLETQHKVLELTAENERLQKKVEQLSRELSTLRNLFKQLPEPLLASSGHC
Procedure, shortened: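 Following a 24 h incubation with test chemical, transfected HepG2 cells yielded RNA whose reporter transcripts were quantified by RT-PCR and fluorescent capillary electrophoresis, with DMSO serving as baseline for bidirectional fitting.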

[4] = ATG_CMV_CIS: Attagene CIS-FACTORIAL HepG2 Assay for human CMV (Internal Marker) (AID 2282928); settings: HepG2 CMV promoter reporter, transcription factor profiling; actives raise or lower the signal;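 further: endpoint acts as a background internal control marker rather than a target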
Procedure, shortened: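 Bidirectional fits against DMSO are applied to reporter mRNA, read by RT-PCR with capillary electrophoresis, from HepG2 cells exposed 24 h. The endpoint serves as an internal CMV background marker within the cis-factorial reporter panel.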

[5] = ATG_DR4_LXR_CIS: Attagene CIS-FACTORIAL HepG2 Assay for human Liver X Receptor (LXR), DR4 submotif (AID 2282929); settings: HepG2 Attagene DR4 cis-reporter, mRNA transcription; actives raise or lower the signal
Procedure, shortened: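 HepG2 cells transiently transfected with cis-promoter-driven multiplexed reporter units (DR4 element) were dosed for 24 h. Reporter mRNA was quantified by RT-PCR, fluorescent primer extension, HpaI digestion and capillary electrophoresis; bidirectional fitting versus DMSO baseline.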

[6] = ATG_AP_2_CIS: Attagene CIS-FACTORIAL HepG2 Assay for human Activator Protein 2 (AP-2) (AID 2282932); settings: HepG2 AP-2 cis-reporter, Attagene transcription factor profiling; actives raise or lower the signal
Procedure, shortened: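 Assay in transfected HepG2 with promoter-regulated reporters, 24 h incubation after dosing. Signal is reporter mRNA fluorescence (RT-PCR, capillary electrophoresis), analysed for both increases and decreases relative to DMSO controls.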

[7] = ATG_BRE_CIS: Attagene CIS-FACTORIAL HepG2 Assay for human Bone Morphogenetic Protein (BMP) Response Element (BRE) (AID 2282933); settings: HepG2 BMP response element reporter, Attagene transcription factor profiling; actives raise or lower the signal
Procedure, shortened: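 Endogenous transcription factor activity at a BMP response element was monitored in transfected HepG2 cells 24 h after dosing. Fluorescent RT-PCR products were resolved by capillary electrophoresis, and activity was fitted in both directions versus DMSO.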

[8] = molecular target: Retinoic acid receptor alpha (Homo sapiens) (UniProt P10276); assay: ATG_DR5_RAR_CIS: Attagene CIS-FACTORIAL HepG2 Assay for human Retinoic Acid Receptor Alpha (RARE), DR5 submotif (AID 2282934); settings: HepG2 Attagene cis-factorial RARE DR5 reporter, mRNA; actives raise or lower the signal;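 on AC50: reporter responds to endogenous RAR alpha beta and gamma in HepG2 not RARA alone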
Sequence of Retinoic acid receptor alpha (Homo sapiens) (P10276 whole entry, looked up): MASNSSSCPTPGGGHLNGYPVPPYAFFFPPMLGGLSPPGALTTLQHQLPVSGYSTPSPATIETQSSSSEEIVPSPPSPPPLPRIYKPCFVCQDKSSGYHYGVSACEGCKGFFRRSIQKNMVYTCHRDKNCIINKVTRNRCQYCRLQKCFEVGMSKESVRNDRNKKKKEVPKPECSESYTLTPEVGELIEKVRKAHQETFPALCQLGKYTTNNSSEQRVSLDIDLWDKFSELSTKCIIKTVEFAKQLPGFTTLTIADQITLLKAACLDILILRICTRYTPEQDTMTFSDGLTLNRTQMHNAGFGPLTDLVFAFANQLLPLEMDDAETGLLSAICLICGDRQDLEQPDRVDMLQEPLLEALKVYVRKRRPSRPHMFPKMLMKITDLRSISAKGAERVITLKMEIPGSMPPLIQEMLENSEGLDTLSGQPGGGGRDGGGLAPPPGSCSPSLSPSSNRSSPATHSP
Procedure, shortened: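 Endpoint fitted in both directions relative to DMSO as negative control. It reflects DR5 cis-element reporter mRNA induction in transiently transfected HepG2 cells, measured 24 h after dosing through RT-PCR and fluorescent capillary electrophoresis.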

[9] = ATG_AP_1_CIS: Attagene CIS-FACTORIAL HepG2 Assay for human Activator Protein 1 (AP-1) (AID 2282931); settings: HepG2 Attagene cis-factorial AP-1 reporter mRNA; actives raise or lower the signal
Procedure, shortened: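 HepG2 cells transiently transfected with cis-element-driven multiplex reporter units; 24 h compound exposure. Reporter mRNA quantified by RT-PCR, FAM-labelled fragments resolved by capillary electrophoresis; bidirectional fit versus DMSO baseline.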

[10] = molecular target: Aryl hydrocarbon receptor (Homo sapiens) (UniProt P35869); assay: ATG_Ahr_CIS: Attagene CIS-FACTORIAL HepG2 Assay for human Aryl Hydrocarbon Receptor (Ahr) (AID 2282930); settings: HepG2 AhR cis-factorial reporter transcription; actives raise or lower the signal
Sequence of Aryl hydrocarbon receptor (Homo sapiens) (P35869 whole entry, looked up): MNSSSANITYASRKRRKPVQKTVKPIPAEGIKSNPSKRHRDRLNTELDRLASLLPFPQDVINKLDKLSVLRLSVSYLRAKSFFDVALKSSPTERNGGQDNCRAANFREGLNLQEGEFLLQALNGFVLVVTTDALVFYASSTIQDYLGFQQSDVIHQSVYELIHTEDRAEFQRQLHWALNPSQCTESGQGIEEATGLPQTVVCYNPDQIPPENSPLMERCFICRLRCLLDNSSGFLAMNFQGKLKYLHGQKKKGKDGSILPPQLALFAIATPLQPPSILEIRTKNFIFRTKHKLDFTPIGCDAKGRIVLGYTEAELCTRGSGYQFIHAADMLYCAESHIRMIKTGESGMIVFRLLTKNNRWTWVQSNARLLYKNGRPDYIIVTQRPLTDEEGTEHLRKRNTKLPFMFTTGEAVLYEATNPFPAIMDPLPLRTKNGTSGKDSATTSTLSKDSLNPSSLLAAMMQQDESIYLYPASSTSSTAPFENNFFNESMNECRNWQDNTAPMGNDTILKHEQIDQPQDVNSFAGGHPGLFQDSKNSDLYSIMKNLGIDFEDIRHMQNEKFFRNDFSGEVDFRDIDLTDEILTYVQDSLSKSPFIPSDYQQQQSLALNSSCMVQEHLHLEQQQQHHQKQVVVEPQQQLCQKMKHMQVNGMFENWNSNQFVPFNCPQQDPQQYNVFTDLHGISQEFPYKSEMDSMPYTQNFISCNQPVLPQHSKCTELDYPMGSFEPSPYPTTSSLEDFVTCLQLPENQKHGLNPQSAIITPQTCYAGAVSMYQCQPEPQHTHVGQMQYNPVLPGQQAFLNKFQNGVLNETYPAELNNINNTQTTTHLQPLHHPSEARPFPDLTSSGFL
Procedure, shortened: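 Values derive from bidirectional fitting against DMSO negative control. Underlying signal: cis-element reporter mRNA in transiently transfected HepG2, harvested 24 h post-dose and measured by RT-PCR plus capillary electrophoresis.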

Measured: AC50

C=CC(=O)OCC(F)(F)C(F)(F)C(F)(F)C(F)(F)COC(=O)C=C
active: [2] 43.5 µM | [3] 50 µM | [4] 58.1 µM | [5] 31.3 µM | [8] 60.6 µM
inactive: [1] | [6] | [7]

O=S(=O)(O)c1ccc2ccccc2c1
not listed: [3] | [8] | [10]
inactive: all other assays above

O=C(O)C(F)(F)C(F)(F)C(F)(F)F
not listed: [3]
inactive: all other assays above

FC(F)(F)C(F)(F)C(F)(F)C(F)(F)C(F)(F)C(F)(F)C(F)(F)Br
not listed: [3] | [10]
inactive: all other assays above

CC/C=C\CCOC(=O)c1ccccc1
not listed: [9] | [10]
inactive: all other assays above

C=CC(F)(F)C(F)(F)C(F)(F)C(F)(F)C(F)(F)C(F)(F)C(F)(F)C(F)(F)C=C
not listed: [2]
inactive: all other assays above

O=C(OCCOCCOCCOC(=O)c1ccccc1)c1ccccc1
active: [1] 10.8 µM
not listed: [3] | [9]
inactive: all other assays above

FC(F)(Br)C(F)(F)C(F)(F)C(F)(F)C(F)(F)C(F)(F)Br
active: [1] 42.7 µM
not listed: [3] | [9]
inactive: all other assays above

C(=C(c1ccccc1)c1ccccc1)c1ccccc1
inactive: [2] | [6] | [7] | [8]
active: [1] 0.647 µM | [4] 30 µM | [5] 59 µM

FC(F)(F)C(F)(F)C(F)(F)N(C(F)(F)C(F)(F)C(F)(F)F)C(F)(F)C(F)(F)C(F)(F)F
not listed: [3] | [10]
inactive: all other assays above

O=C(Cl)C(F)(F)C(F)(F)C(F)(F)C(F)(F)C(F)(F)C(F)(F)C(F)(F)C(F)(F)F
active: [5] 13 µM
not listed: [3] | [9] | [10]
inactive: all other assays above

FC(F)(F)C(F)(F)C(F)(F)CI
not listed: [2]
inactive: all other assays above

c1ccc(-c2ccccc2-c2ccccc2)cc1
active: [1] 0.534 µM | [4] 29.8 µM | [5] 27.7 µM
not listed: [3] | [9]
inactive: all other assays above

O=C(O)C(F)(F)C(F)(F)C(F)(F)C(F)(F)C(F)(F)C(F)(F)C(F)(F)C(F)(F)C(F)(F)C(F)(F)C(F)(F)C(F)(F)F
not listed: [3] | [10]
inactive: all other assays above

C#C[C@]1(O)CC[C@H]2[C@@H]3CCc4cc(OC)ccc4[C@H]3CC[C@@]21C
active: [1] 0.0054 µM | [4] 48.2 µM
not listed: [3] | [9]
inactive: all other assays above

CCCCCCC(C)OC(=O)CCCCC(=O)OC(C)CCCCCC (stereo not drawn)
not listed: [3]
inactive: all other assays above

O=C(C=Cc1ccccc1)OCC=Cc1ccccc1
active: [5] 24.3 µM
not listed: [3] | [9] | [10]
inactive: all other assays above

CCCCCCOC(=O)c1ccccc1O
not listed: [3]
inactive: all other assays above

OC[C@@H](O)[C@@H](O)[C@H](O)[C@@H](O)CO
not listed: [3] | [10]
inactive: all other assays above

O=C(O)C(F)(F)C(F)(F)C(F)(F)C(F)(F)C(F)(F)C(F)(F)C(F)(F)C(F)(F)C(F)(F)C(F)F
active: [1] 18.8 µM
not listed: [3] | [9]
inactive: all other assays above

FC(F)(F)C(F)(F)C(F)(F)C(F)(F)CCI
not listed: [3] | [10]
inactive: all other assays above

CCO[Si](CCC(F)(F)C(F)(F)C(F)(F)C(F)(F)C(F)(F)C(F)(F)F)(OCC)OCC
not listed: [3] | [9]
inactive: all other assays above

CNC(=S)NC
not listed: [2] | [3]
inactive: all other assays above

CC(C)c1ccccc1N
not listed: [2] | [10]
inactive: all other assays above

C=C(C)C(=O)OCC(F)(F)C(F)(F)C(F)(F)C(F)(F)C(F)(F)C(F)(F)C(F)(F)F
not listed: [2] | [9]
inactive: all other assays above

c1ccc(B(c2ccccc2)c2ccccc2)cc1
active: [1] 7.09 µM | [4] 71 µM | [5] 34.2 µM | [10] 32.8 µM
not listed: [2]
inactive: all other assays above

O=P(O)(O)OCCC(F)(F)C(F)(F)C(F)(F)C(F)(F)C(F)(F)C(F)(F)F
not listed: [2] | [10]
inactive: all other assays above

Source: PubChem BioAssay (EPA / NIEHS)
